# Laboratory results published in PubChem BioAssay (EPA / NIEHS).
# Records with an inconclusive call do not appear. The source made the active and inactive calls. How the source made its calls: active means hit-call score of the fitted dose curve at least 0.9, where 1 is the maximum; inconclusive means response in the unintended direction; inactive means score below 0.9.
# Molecular target: human Elastase, ELANE (gene 1991) (UniProt P08246)
# Assay: NVS_ENZ_hElastase: NovaScreen (NVS) Enzymatic Assay for human Elastase (AID 2283153)
# Experimental: NVS_ENZ_hElastase is a biochemical, single-readout assay that uses extracted gene-proteins from Human neutrophils in a cell-free assay. Measurements were taken 1.5 hours after chemical dosing in a 96-well plate.NVS_ENZ_hElastase is one of one assay component(s) measured or calculated from the NVS_ENZ_hElastase assay. It is designed to make measurements of enzyme activity, a form of enzyme reporter, as detected with absorbance signals by Spectrophotometry technology.Data from the assay component NVS_ENZ_hElastase was analyzed into 1 assay endpoint. This assay endpoint, NVS_ENZ_hElastase, was analyzed in the positive analysis fitting direction relative to DMSO as the negative control and baseline of activity. Using a type of enzyme reporter, loss-of-signal activity can be used to understand changes in the enzymatic activity as they relate to the gene ELANE. Furthermore, this assay endpoint can be referred to as a primary readout, because this assay has produced multiple assay endpoints where this one serves a enzymatic activity function. To generalize the intended target to other relatable targets, this assay endpoint is annotated to the protease intended target family, where the subfamily is serine protease.
# Binding assays used specific radioligands (tritiated, iodinated) with non-radioactive competitive displacement ligands in agonist or antagonist protocols (as indicated) and various reference compounds and inhibitors to titrate specific binding to receptors and transporters. Most enzyme assays (CYPs, kinases, phosphatases, proteases, HDACs) used recombinant protein and specific substrates (fluorescence mostly, some colorimetric and radioactive) and inhibitors, followed by a biochemical separation of substrate and product. All assays for the biochemical HTS were initially run in duplicate at a single concentration (10 uM for CYP450 assays and 25 uM for all others). Assay-chemical combinations meeting a pre-defined threshold (e.g., 30% inhibition and other criteria defined below) were then run in singleton concentration-response format with maximum concentration of 20 uM for CYPs and 50 uM for all others. Each assay was run with positive and negative controls, and concurrent controls on every plate. The follow-up (secondary) screen tested active chemical-pairs in concentration series, as well as a few additional assays not tested in the primary screen, some selected negative inactives, and several cases re-run in the concentration series for confirmatory purposes.
# Chain of human Elastase, ELANE (gene 1991) (P08246 whole entry, looked up): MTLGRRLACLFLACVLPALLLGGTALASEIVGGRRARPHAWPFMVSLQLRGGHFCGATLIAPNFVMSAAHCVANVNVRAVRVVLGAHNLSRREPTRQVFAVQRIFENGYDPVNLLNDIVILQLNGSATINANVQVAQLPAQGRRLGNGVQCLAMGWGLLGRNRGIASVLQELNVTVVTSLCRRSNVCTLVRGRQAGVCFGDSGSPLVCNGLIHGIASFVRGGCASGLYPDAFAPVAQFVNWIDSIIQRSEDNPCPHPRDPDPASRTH
Compound,AC50,outcome
CCCCCCCCCCCO,27.4 µM (active),–
CN1C(=O)N(c2ccccc2Br)Cc2cnc(Nc3ccc4c(c3)OCC(CO)O4)nc21 (centres undefined),17 µM (active),–
CC/C(=C(/CC)c1ccc(O)cc1)c1ccc(O)cc1,–,inactive
CCCCCCCCOC(=O)c1cc(O)c(O)c(O)c1,12.5 µM (active),–
CCN(Cc1cccnc1)C(=O)c1cccc(Cl)c1[C@]1(C)C(=O)N(Cc2ccc(OC)cc2OC)c2ccc(Cl)cc21,3.84 µM (active),–
O=C(O)c1ccccc1-n1cc(C(=O)O)c(=O)c2cc(Nc3c(F)cc(F)cc3Cl)c(Cl)cc21,18.4 µM (active),–
CC(C)(C)c1csc(-c2cc3cc(OCc4ccccc4CC(=O)O)ccc3o2)n1,12.5 µM (active),–
CC[C@@H]1C[C@H](N(Cc2cc(C(F)(F)F)cc(C(F)(F)F)c2)C(C)=O)c2cc(C(F)(F)F)ccc2N1C(=O)OC(C)C,–,inactive
CN(C)C(=O)C1(N2CCCCC2)CCN(CC[C@@]2(c3ccc(Cl)c(Cl)c3)CN(C(=O)c3ccccc3)CCO2)CC1,19 µM (active),–
O=C1O[C@H]([C@@H](O)CO)C(O)=C1O,–,inactive
Cc1c2ccccc2c(C)c2c1ccc1ccccc12,14.3 µM (active),–
COc1ccc2cc(S(=O)(=O)N[C@H](CC(=O)N[C@H](Cc3ccc(CN4[C@H](C)CCC[C@@H]4C)cc3)C(=O)N(C)C(C)C)c3ccc4c(c3)OCO4)ccc2c1,9.38 µM (active),–
O=C1CCC(C2CCCCC2)CC1,10 µM (active),–
CCN(Cc1cccc(S(=O)(=O)O)c1)c1ccc(C(=C2C=CC(=[N+](CC)Cc3cccc(S(=O)(=O)O)c3)C=C2)c2ccccc2S(=O)(=O)[O-])cc1,3.18 µM (active),–
